Results taken from PubChem BioAssay (NCATS).
Records with an inconclusive call do not appear. A call without a number means that no potency is given here. Active and inactive are the calls of the source. Calls follow the shape of the dose curve; as a rule, active = well fitted inhibition curve with a large enough effect; inconclusive = small, poorly fitted or top-dose-only effect; inactive = flat fitted curve, though single readings scatter.

Each molecule was assayed against Calcium and integrin-binding protein 1 (Homo sapiens) (UniProt Q99828) (assay: Primary qHTS for Identification of Calcium Integrin Binding Protein 1 (CIB1) Competitor (AID 1508620; also: top concentration of the series differs between compounds)). Settings: CIB1-GST / FITC-alphaIIb peptide fluorescence polarization; series mostly up to 114 µM.
Sequence of Calcium and integrin-binding protein 1 (Homo sapiens) (Q99828 whole entry, looked up): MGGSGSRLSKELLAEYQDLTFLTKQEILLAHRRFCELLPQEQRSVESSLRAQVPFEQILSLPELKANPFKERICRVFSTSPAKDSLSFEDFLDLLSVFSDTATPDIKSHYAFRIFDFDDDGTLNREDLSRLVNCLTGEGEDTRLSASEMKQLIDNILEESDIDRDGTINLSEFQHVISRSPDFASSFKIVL
How it was run: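 Fluorescence polarization competition: GST-tagged CIB1 (1 uM final) preincubated with compound 15 min at room temperature, then FITC-labelled alphaIIb peptide (100 nM final) added. After 15 min at room temperature, polarization read at Ex 480/Em 540.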
In the case of `COc1cncc(NC(=O)c2cccs2)c1`, the Potency is reported as “inactive”.
With `O=c1c2ccccc2nc2sc(Nc3cccc(-c4ccncc4)c3)nn12` the Potency was “inactive”.
`Cc1c(C(=O)OCC(C)(C)C)[nH]c2c1C(=O)CC(c1ccco1)C2` (stereo not given) was tested, and the Potency was “inactive”.
`Brc1ccc(-c2csc(N3CCC(c4nn[nH]n4)CC3)n2)cc1` was tested, and the Potency was “inactive”.
With `COc1ccc2c(c1)Oc1ncn(CCN3CCOCC3)c(=N)c1C2c1ccc(OC)c(OC)c1` (stereo not given) the Potency was “inactive”.
`CC1(C)CCC(C)(C)c2cc([S+](=O)([O-])N3CCN([S+](=O)([O-])c4c(F)cccc4F)CC3)ccc21` was tested, and the Potency was “inactive”.
For `COc1ccc(S(=O)(=O)Nc2cc(OC)cc3cccnc23)cc1`, the Potency was “inactive”.
With `CCC(Nc1ncnc2ccc(-c3c(C)noc3C)cc12)c1ccccc1` (stereo not given) the Potency was “inactive”.
For `N#Cc1c(-c2ccc(Br)cc2)no[n+]1[O-]`, the Potency was “inactive”.
In the case of `COc1ccccc1-c1no[n+]([O-])c1C#N`, the Potency is reported as “inactive”.
`O=C(Nc1ccc(-n2ccnc2)c(F)c1)Nc1nnc(-c2ccncc2)s1` was tested, and the Potency was “inactive”.
For `Cc1ccc(NS(=O)(=O)c2cc3c(cc2Cl)CCC(=O)N3)cc1C`, the Potency was “inactive”.
In the case of `CCOC(=O)CCC(=O)Nc1ncnc2c1C(c1ccccc1)c1c(ccc3ccccc13)O2` (stereo not given), the Potency is reported as “inactive”.
In the case of `CC(C)N1CCc2c(-c3nc4ccccc4s3)csc2C1`, the Potency is reported as “inactive”.
`Cc1ccnc(NC(=S)N2CCN(c3cc(Cl)cc(Cl)c3)CC2)c1` was tested, and the Potency was “inactive”.
In the case of `Cc1cc(C)n2ncc(C(=O)N3CCCC3)c2n1`, the Potency is reported as “inactive”.
In the case of `O=C(c1ccccc1O)N(Cc1ccco1)Cc1cccs1`, the Potency is reported as “inactive”.
For `COC/C=C/c1cc(F)c(S(=O)(=O)N2CCN(S(=O)(=O)c3ccc4c(c3)OCCO4)CC2)cc1F`, the Potency was “inactive”.
`Cc1ccccc1C(=O)N1CCc2cc(-c3nc(NC(=O)CC4CCCCC4)sc3C)ccc21` was tested, and the Potency was “inactive”.
With `CNc1oc(-c2ccc(F)cc2)nc1C#N` the Potency was “inactive”.
With `COc1ccc(C2Nc3ccccc3C(=O)N2CCc2ccccc2)cc1COc1ccc(NC(C)=O)cc1` (stereo not given) the Potency was “inactive”.
In the case of `Oc1ccc(COCc2ccccc2)c2cccnc12`, the Potency is reported as “inactive”.
For `O=S1(=O)N=C(Oc2ccc3ccccc3c2)c2ccccc21`, the Potency was “inactive”.
`Cc1ccc(CNc2ccc(N3CCN(C)CC3)cc2)cc1` was tested, and the Potency was “inactive”.
For `CNC(=O)C1=C(C)NC(Nc2nc3ccccc3o2)=NC1c1[nH]ncc1Cl` (stereo not given), the Potency was “inactive”.
In the case of `O=[N+]([O-])c1cccc(CSc2nc3ncc(Br)cc3[nH]2)c1`, the Potency is reported as “inactive”.
With `O=C1CCCC2=C1C(c1[nH]ncc1Cl)N=C(Nc1ccccn1)N2` (stereo not given) the Potency was “inactive”.
With `CCCCCNc1oc(-c2cccc3ccccc23)nc1C#N` the Potency was “inactive”.
For `Oc1cccc2cc(NCc3ccccc3F)cnc12`, the Potency was “inactive”.
In the case of `N#CN1CCC(NC(=O)c2cccc(F)c2)CC1`, the Potency is reported as “inactive”.
In the case of `Cn1ncc(-c2nnc(-c3ccccc3)n2CCCn2ccnc2)c1N`, the Potency is reported as “inactive”.
In the case of `COc1ccc(C2Nc3ccccc3C(=O)N2Cc2cccc(-c3ccccc3)c2)cc1COc1ccc(NC(C)=O)cc1` (stereo not given), the Potency is reported as “inactive”.
For `Cc1ccnc(NC(=S)N2CCN(c3ncc(C(F)(F)F)cc3Cl)CC2)c1`, the Potency was “inactive”.
`COc1cc(Nc2nc(-c3ccncc3)nc3ccccc23)ccc1N1CCN(C)CC1` was tested, and the Potency was “inactive”.
With `CC(C)(C)CNc1ncnc2ccc(-c3ccc(C(=O)O)o3)cc12` the Potency was “inactive”.
`COc1cc(NC(=O)C(OC(=O)CNC(=O)c2ccccc2)c2ccccc2)c(OC)cc1Cl` (stereo not given) was tested, and the Potency was “inactive”.
`CCOC(=O)C1CCN(C(=O)C2(NC(=O)Nc3ccccc3Cl)CCC2)CC1` was tested, and the Potency was “inactive”.
With `Cc1noc(C)c1-c1ccc2ncnc(NCc3cccc(-c4ccccc4)c3)c2c1` the Potency was “inactive”.
For `O=C(Cn1cc(CNCc2ccccc2)nn1)Nc1cc(C(F)(F)F)ccc1Cl`, the Potency was “inactive”.
In the case of `O=C(O)c1ccc2c(c1)C(=O)N([C@H](Cc1ccc([N+](=O)[O-])cc1)C(=O)O)C2=O`, the Potency is reported as “inactive”.
